Measured values: PubChem BioAssay (NCI)
Several values for one entry are separate records, joined by “and”; a condition that tells them apart may be missing. Identical values can stand only once. The panel holds about 83,000 compounds, 20% with a hit somewhere; the sample as a whole holds those more often.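 Cells were grown in 96-well plates and exposed to the test compound at a single concentration for 48 hours; results are reported as percent growth, with values below 10 considered active.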 Unmarked numbers belong to inactive results. Activity calls are given as the source filed them.

system: ACHN renal; test: NCI-60 one-dose screen, 48 h (100 = growth as untreated, 0 = no growth, -100 = all killed); settings: 10 µM unless noted

Q: With `OCCN1CCCCCCC1` as the molecule, how does the growth read?
A: 103%

Q: For `O=[N+]([O-])c1cccc(SSc2cccc([N+](=O)[O-])c2)c1`, which growth is on record?
A: 99.5%

Q: `CCc1cc(C)cc(O)c1` was tested. Which growth did it give?
A: 117%

Q: `COc1ccc(Nc2ccc3ccccc3c2)cc1` was tested. Which growth did it give?
A: 92%

Q: `O=C(CO)C(O)C(O)C(O)C(O)CO` (stereo not given) was tested. Which growth did it give?
A: 110% and 109%

Q: For `Nc1ncnc2c1ncn2C1OC(COP(=O)(O)O)C(O)C1O` (stereo not given), which growth is on record?
A: 103%

Q: `c1ccc(CNCCNCc2ccccc2)cc1` was tested. Which growth did it give?
A: 99.7%

Q: For `Cc1cc2ccccc2cn1`, which growth is on record?
A: 107% and 102%

Q: Which growth does the source give for `CCCCCCCCCCNC(=O)CI` here?
A: -93.7% (active)

Q: With `O=C1OC(c2ccccc2)=N/C1=C\c1ccccc1` as the molecule, how does the growth read?
A: 104%

Q: `Cc1cc(-c2cc(C)c(O)c(C)c2)cc(C)c1O` was tested. Which growth did it give?
A: 92.1%

Q: Which growth does the source give for `O=C(O)CCCl` here?
A: 101%

Q: For `O=c1n(CC2CO2)c(=O)n(CC2CO2)c(=O)n1CC1CO1` (stereo not given), which growth is on record?
A: 19.8%

Q: Which growth does the source give for `Cl` here?
A: 104%

Q: `O=c1[nH]cnc2c1ncn2C1OC(CO)C(O)C1O` (stereo not given) was tested. Which growth did it give?
A: 116% and 109% and 105%

Q: `COc1cc(C(O)C2C(=O)OCC2C2(c3ccc4c(c3)OCO4)SCCCS2)cc(OC)c1OC` (stereo not given) was tested. Which growth did it give?
A: 103%

Q: `CC(=O)NCC(=O)c1ccc([N+](=O)[O-])cc1` was tested. Which growth did it give?
A: 103%

Q: `CC(C)NCC(O)c1ccc(O)c(O)c1` (stereo not given) was tested. Which growth did it give?
A: 89.6% and 104%

Q: How did the growth turn out when `CN1CNC(=O)NC1` was run?
A: 113% and 107%

Q: `Cc1ccc(S(=O)(=O)c2ccccc2)cc1` was tested. Which growth did it give?
A: 56%

Q: With `O=C(O)/C=C\C(=O)Nc1cccc2ccccc12` as the molecule, how does the growth read?
A: 90.5% and 99.2%

Q: Which growth does the source give for `N#CC(C#N)N=Nc1cc(Cl)ccc1Cl` here?
A: 94.1%

Q: Which growth does the source give for `Brc1ccc(SSc2ccc(Br)cc2)cc1` here?
A: 109%

Q: Which growth does the source give for `c1ccc(-c2nc3ccccc3s2)cc1` here?
A: 87.1%

Q: With `COc1ccc(N/C=C/C2=[N+](C)c3ccccc3C2(C)C)c(OC)c1` as the molecule, how does the growth read?
A: 104%

Q: `COc1ccc(C(=O)CC(c2ccccc2)C(C#N)c2ccccc2)cc1` (stereo not given) was tested. Which growth did it give?
A: 88.8%

Q: Which growth does the source give for `CCOC(=O)c1c(C)cc(=O)oc1C` here?
A: 104%

Q: With `CCCCCCCCCCCCCCCc1ccc(N)c(OC2OC(CO)C(O)C(O)C2O)c1` (stereo not given) as the molecule, how does the growth read?
A: 86.1%

Q: Which growth does the source give for `CC(=O)OC(C)C(=O)NCC(C)O` (stereo not given) here?
A: 102%

Q: With `OC1COC(OCc2ccccc2)C(O)C1O` (stereo not given) as the molecule, how does the growth read?
A: 106%

Q: For `NC(=O)NCCCC(N)C(=O)O` (stereo not given), which growth is on record?
A: 98.7%

Q: Which growth does the source give for `ClCCOCCOc1ccc(C2CCCCC2)cc1` here?
A: 108%

Q: With `Fc1ccc([I+]c2ccc(F)cc2)cc1` as the molecule, how does the growth read?
A: 79.5%

Q: `CC(C)C(C)(C)c1ccc(O)cc1` was tested. Which growth did it give?
A: 112%

Q: `Cn1cnc([N+](=O)[O-])c1Sc1ncn[nH]1` was tested. Which growth did it give?
A: 110%

Q: With `O=C(Cc1ccccc1)c1ccc(O)c(Cl)c1` as the molecule, how does the growth read?
A: 37.6%

Q: For `CC1CCC2(OC1)OC1CC3C4CC=C5CC(O)CCC5(C)C4CCC3(C)C1C2C` (stereo not given), which growth is on record?
A: 93.5%

system: CAKI-1 renal; test: as above; settings: 10 µM unless noted

Q: How did the growth turn out when `OCCN1CCCCCCC1` was run?
A: 93.2%

Q: With `O=[N+]([O-])c1cccc(SSc2cccc([N+](=O)[O-])c2)c1` as the molecule, how does the growth read?
A: 103%

Q: For `CCc1cc(C)cc(O)c1`, which growth is on record?
A: 108%

Q: For `COc1ccc(Nc2ccc3ccccc3c2)cc1`, which growth is on record?
A: 52.3%

Q: For `O=C(CO)C(O)C(O)C(O)C(O)CO` (stereo not given), which growth is on record?
A: 102% and 101%

Q: `Nc1ncnc2c1ncn2C1OC(COP(=O)(O)O)C(O)C1O` (stereo not given) was tested. Which growth did it give?
A: 106%

Q: `c1ccc(CNCCNCc2ccccc2)cc1` was tested. Which growth did it give?
A: 98.5%

Q: With `Cc1cc2ccccc2cn1` as the molecule, how does the growth read?
A: 100% and 67.8%

Q: `CCCCCCCCCCNC(=O)CI` was tested. Which growth did it give?
A: -93.5% (active)

Q: How did the growth turn out when `O=C1OC(c2ccccc2)=N/C1=C\c1ccccc1` was run?
A: 110%

Q: Which growth does the source give for `Cc1cc(-c2cc(C)c(O)c(C)c2)cc(C)c1O` here?
A: 59.4%

Q: For `O=C(O)CCCl`, which growth is on record?
A: 102%

Q: Which growth does the source give for `O=c1n(CC2CO2)c(=O)n(CC2CO2)c(=O)n1CC1CO1` (stereo not given) here?
A: -7.84% (active)

Q: How did the growth turn out when `Cl` was run?
A: 95.6%

Q: Which growth does the source give for `O=c1[nH]cnc2c1ncn2C1OC(CO)C(O)C1O` (stereo not given) here?
A: 113% and 95.3% and 63.4%

Q: How did the growth turn out when `COc1cc(C(O)C2C(=O)OCC2C2(c3ccc4c(c3)OCO4)SCCCS2)cc(OC)c1OC` (stereo not given) was run?
A: 93.8%

Q: `CC(=O)NCC(=O)c1ccc([N+](=O)[O-])cc1` was tested. Which growth did it give?
A: 103%

Q: For `CC(C)NCC(O)c1ccc(O)c(O)c1` (stereo not given), which growth is on record?
A: 93.6% and 83.6%

Q: With `CN1CNC(=O)NC1` as the molecule, how does the growth read?
A: 98.5% and 106%

Q: For `Cc1ccc(S(=O)(=O)c2ccccc2)cc1`, which growth is on record?
A: 25.4%

Q: With `O=C(O)/C=C\C(=O)Nc1cccc2ccccc12` as the molecule, how does the growth read?
A: 89.4% and 98.7%

Q: With `Brc1ccc(SSc2ccc(Br)cc2)cc1` as the molecule, how does the growth read?
A: 106%

Q: For `c1ccc(-c2nc3ccccc3s2)cc1`, which growth is on record?
A: 79.7%

Q: For `COc1ccc(N/C=C/C2=[N+](C)c3ccccc3C2(C)C)c(OC)c1`, which growth is on record?
A: 81.9%

Q: How did the growth turn out when `COc1ccc(C(=O)CC(c2ccccc2)C(C#N)c2ccccc2)cc1` (stereo not given) was run?
A: 74.2%

Q: For `CC(=O)OC(C)C(=O)NCC(C)O` (stereo not given), which growth is on record?
A: 108%

Q: How did the growth turn out when `OC1COC(OCc2ccccc2)C(O)C1O` (stereo not given) was run?
A: 105%

Q: Which growth does the source give for `NC(=O)NCCCC(N)C(=O)O` (stereo not given) here?
A: 84.6%

Q: How did the growth turn out when `ClCCOCCOc1ccc(C2CCCCC2)cc1` was run?
A: 97.3%

Q: With `Fc1ccc([I+]c2ccc(F)cc2)cc1` as the molecule, how does the growth read?
A: 61.2%

Q: `CC(C)C(C)(C)c1ccc(O)cc1` was tested. Which growth did it give?
A: 96.4%

Q: How did the growth turn out when `Cn1cnc([N+](=O)[O-])c1Sc1ncn[nH]1` was run?
A: 68.4%

Q: With `O=C(Cc1ccccc1)c1ccc(O)c(Cl)c1` as the molecule, how does the growth read?
A: 42.1%
